From ChEMBL document CHEMBL3988442, “University of Dundee, Small-Polar-MMV Screening Library” (2021) come the findings set out here.

Parameters in all cases: scale not given: direction of the effect not stated beside the values
In assay [1] the target is Protein translocase subunit SecA (Escherichia coli (strain K12)) (UniProt P10408). Put plainly: Assay to Identify E. coli SecA ATPase Inhibitors. Type of assay: functional. The settings on record: 30 µM.
For assay [2], the target named is T1, Ubiquitin-activating enzyme e1, putative (Leishmania donovani (strain BPK282A1)) (UniProt E9BSI1).
T1 sequence (whole entry): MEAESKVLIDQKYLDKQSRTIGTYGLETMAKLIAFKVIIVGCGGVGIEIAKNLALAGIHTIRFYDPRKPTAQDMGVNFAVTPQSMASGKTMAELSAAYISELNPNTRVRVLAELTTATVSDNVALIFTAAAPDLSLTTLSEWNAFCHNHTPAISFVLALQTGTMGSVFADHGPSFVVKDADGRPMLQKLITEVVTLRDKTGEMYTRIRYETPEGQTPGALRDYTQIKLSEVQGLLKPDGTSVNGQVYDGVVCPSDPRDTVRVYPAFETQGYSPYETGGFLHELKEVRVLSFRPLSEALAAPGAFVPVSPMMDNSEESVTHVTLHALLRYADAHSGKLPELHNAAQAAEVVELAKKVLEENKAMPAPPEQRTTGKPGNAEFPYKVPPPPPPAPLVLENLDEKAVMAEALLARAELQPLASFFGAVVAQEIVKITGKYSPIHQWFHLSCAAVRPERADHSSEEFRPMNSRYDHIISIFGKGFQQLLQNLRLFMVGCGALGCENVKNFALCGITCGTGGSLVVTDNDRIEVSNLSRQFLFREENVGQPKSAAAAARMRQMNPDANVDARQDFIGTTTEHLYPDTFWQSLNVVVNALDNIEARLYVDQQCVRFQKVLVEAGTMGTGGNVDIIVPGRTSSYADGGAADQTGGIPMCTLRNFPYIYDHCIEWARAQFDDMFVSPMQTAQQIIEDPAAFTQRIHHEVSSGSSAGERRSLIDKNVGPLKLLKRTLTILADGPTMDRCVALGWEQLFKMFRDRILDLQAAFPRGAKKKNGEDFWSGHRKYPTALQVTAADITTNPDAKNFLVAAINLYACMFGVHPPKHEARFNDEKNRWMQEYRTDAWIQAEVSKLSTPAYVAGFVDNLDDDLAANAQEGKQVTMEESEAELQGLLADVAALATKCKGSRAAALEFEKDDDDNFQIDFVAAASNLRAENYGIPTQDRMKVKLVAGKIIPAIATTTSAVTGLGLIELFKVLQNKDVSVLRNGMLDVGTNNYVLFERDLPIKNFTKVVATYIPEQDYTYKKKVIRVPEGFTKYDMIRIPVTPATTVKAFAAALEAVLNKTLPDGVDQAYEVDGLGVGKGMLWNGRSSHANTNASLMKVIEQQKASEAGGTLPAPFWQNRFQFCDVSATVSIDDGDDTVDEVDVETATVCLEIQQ
The experiment in a line: Leishmania donovani Ubiquitin Activating Enzyme (LdE1). It is filed as functional. The following applies: 30 µM.

In assay [3] the target is AMP-activated protein kinase, AMPK (Homo sapiens) (UniProt P54646+O43741+P54619+Q9UGJ0+Q9Y478+Q13131+Q9UGI9). The experiment in a line: AMP-dependent Kinase enzyme assay. An in vitro enzyme assay that detects ADP turnover that is directly proportional to AMPK activity. This uses naive AMPK that is activated during the assay with MK-8722. It is filed as functional. The settings on record: 30 µM.

In assay [4] the target is Sialic acid-binding Ig-like lectin 9 (Homo sapiens) (UniProt Q9Y336). Put plainly: Hs-Siglec9 ALPHAscreen SOP 20170721. The settings on record: 10 µM. In general terms: Bead proximity is the source of the signal in Alpha formats.
Chain of Sialic acid-binding Ig-like lectin 9 (Homo sapiens) (Q9Y336 whole entry): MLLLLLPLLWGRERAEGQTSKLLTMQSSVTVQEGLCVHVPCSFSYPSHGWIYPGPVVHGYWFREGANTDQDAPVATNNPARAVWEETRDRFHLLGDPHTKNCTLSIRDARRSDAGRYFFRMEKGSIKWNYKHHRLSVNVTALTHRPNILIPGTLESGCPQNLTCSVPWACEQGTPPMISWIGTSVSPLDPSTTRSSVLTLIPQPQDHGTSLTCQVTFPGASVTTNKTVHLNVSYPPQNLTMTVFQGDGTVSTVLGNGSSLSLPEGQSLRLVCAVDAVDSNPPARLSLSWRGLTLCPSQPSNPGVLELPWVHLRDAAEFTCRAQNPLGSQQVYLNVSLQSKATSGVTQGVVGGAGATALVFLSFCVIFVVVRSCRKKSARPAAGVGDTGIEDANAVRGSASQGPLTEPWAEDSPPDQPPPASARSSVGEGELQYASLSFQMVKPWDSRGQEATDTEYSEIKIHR
A further assay has as its system Trypanosoma cruzi. The experiment in a line: Trypanosoma cruzi phosphomannomutase and mannose-1-phosphate guanylyltransferase assay. It is filed as functional. The following applies: 10 µM.
Assay [5] concerns the target T2, Arginase-2, mitochondrial (Homo sapiens) (UniProt P78540).
T2 sequence (whole entry): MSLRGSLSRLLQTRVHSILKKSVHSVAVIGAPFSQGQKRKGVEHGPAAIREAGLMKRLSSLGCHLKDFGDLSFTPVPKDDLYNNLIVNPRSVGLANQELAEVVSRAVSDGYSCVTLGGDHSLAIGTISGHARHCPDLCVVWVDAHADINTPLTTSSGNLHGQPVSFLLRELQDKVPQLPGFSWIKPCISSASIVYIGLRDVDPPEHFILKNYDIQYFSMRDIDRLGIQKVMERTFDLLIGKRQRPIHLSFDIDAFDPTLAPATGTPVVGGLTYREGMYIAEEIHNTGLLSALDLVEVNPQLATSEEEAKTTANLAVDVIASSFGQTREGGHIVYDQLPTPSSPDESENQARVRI
Put plainly: in vitro enzyme assay to detect the production of urea directly proportional to the activity of Arginase II. Note: in the data most compounds retested in dose-response had high values. Type of assay: functional. The following applies: 33.3 µM.

Assay [6] concerns the target T3, Proteasome subunit beta (Trypanosoma cruzi) (UniProt O96673).
T3 sequence (whole entry): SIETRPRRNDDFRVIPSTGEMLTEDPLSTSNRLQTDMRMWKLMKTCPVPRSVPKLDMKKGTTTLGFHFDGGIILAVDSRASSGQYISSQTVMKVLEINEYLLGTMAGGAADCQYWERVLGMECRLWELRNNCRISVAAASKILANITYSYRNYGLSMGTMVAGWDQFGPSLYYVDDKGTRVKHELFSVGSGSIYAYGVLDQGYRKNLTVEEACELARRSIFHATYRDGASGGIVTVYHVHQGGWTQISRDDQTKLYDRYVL
Put plainly: Trypanosoma cruzi proteasome chymotrypsin-like activity (TcProtChymo) assay. Note: in the data most compounds retested in dose-response had high values. Type of assay: functional. The following applies: 9.37 µM.

The species named for another assay is Homo sapiens. The experiment in a line: To identify inhibition of the IFN signalling (Jak-Stat) pathway via expression of an eGFP reporter gene under the control of an IFN-stimulated response element (ISRE) containing MxA promoter. Type of assay: functional. The settings on record: 30 µM. For orientation: Reporter assays use an easily measured gene product as a stand-in for the process of interest.

Assay [7] deals with T4, Tyrosyl-tRNA synthetase, putative (Trypanosoma cruzi (strain CL Brener)) (UniProt Q4DSP6).
T4 sequence (whole entry): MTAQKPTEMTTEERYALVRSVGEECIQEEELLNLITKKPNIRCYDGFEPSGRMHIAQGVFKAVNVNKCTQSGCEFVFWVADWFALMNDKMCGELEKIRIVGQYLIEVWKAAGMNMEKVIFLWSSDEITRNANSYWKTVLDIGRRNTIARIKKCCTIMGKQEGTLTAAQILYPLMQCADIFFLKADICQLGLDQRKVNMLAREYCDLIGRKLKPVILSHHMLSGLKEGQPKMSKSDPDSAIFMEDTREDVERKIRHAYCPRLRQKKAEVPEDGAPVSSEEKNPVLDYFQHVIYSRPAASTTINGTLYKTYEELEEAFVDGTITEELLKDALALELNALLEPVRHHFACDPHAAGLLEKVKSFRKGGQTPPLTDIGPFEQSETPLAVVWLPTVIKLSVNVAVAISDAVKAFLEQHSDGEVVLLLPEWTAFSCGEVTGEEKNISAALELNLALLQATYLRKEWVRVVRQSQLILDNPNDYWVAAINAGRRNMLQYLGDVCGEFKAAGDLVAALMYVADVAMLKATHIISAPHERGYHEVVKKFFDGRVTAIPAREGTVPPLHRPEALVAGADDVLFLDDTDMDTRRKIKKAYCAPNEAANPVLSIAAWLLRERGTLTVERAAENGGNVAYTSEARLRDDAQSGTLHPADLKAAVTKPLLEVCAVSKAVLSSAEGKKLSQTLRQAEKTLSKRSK
The experiment in a line: Trypanosoma cruzi tyrosyl tRNA synthetase (TcYRS) _High Tyrosine SOP. Note: in the data most compounds retested in dose-response had high values. The following applies: 30 µM. It is filed as functional.

Assay [8] has as its target T4, Tyrosyl-tRNA synthetase, putative (Trypanosoma cruzi (strain CL Brener)). Put plainly: Trypanosoma cruzi tyrosyl tRNA synthetase (TcYRS) SOP. It is filed as functional. The following applies: 30 µM.
The target in assay [9] is Chromo domain-containing protein 1 (Saccharomyces cerevisiae (strain ATCC 204508 / S288c) (Baker's yeast)) (UniProt P32657). Put plainly: ScCHD-1 Enzyme Inhibition Assay. Note: in the data most compounds retested in dose-response had high values. The following applies: 30 µM. It is filed as functional.
Chain of Chromo domain-containing protein 1 (Saccharomyces cerevisiae (strain ATCC 204508 / S288c) (Baker's yeast)) (P32657 whole entry, the tested form may be a part): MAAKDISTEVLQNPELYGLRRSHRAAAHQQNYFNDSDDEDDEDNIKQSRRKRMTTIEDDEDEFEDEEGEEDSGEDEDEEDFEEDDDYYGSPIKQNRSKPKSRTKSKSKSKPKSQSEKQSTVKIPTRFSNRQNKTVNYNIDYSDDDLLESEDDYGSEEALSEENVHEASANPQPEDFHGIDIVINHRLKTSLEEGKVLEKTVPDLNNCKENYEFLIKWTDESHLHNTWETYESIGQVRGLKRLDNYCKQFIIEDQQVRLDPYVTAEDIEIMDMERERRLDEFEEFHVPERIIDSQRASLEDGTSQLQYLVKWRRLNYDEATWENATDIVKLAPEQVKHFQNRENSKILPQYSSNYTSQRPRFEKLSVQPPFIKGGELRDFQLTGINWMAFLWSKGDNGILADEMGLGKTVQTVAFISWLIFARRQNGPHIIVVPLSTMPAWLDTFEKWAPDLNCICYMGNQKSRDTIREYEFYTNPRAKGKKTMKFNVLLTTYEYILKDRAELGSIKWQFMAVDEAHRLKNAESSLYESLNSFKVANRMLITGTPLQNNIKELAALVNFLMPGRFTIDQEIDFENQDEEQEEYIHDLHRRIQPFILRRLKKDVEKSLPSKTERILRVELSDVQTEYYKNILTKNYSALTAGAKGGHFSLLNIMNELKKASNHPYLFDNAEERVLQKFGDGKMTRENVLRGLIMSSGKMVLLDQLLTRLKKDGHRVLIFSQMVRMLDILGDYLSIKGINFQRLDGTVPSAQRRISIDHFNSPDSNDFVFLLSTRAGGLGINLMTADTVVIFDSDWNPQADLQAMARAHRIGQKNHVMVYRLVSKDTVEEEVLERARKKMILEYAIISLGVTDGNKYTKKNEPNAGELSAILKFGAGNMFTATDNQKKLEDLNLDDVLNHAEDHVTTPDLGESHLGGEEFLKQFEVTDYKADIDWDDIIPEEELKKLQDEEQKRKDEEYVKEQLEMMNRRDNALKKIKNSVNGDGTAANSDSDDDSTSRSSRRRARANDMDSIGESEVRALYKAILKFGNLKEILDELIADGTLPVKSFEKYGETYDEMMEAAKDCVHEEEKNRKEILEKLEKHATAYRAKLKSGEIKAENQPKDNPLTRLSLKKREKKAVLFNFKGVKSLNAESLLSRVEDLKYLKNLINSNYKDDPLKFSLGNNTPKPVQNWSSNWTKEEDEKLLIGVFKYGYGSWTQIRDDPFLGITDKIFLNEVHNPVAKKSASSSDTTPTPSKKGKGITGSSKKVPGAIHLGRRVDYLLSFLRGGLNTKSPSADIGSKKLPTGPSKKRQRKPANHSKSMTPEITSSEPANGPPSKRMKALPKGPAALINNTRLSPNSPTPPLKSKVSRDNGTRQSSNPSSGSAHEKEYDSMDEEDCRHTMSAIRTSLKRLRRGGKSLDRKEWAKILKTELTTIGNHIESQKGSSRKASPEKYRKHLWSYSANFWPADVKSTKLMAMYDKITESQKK

Each structure is given as a SMILES string. For some of these results: Results with a measured potency or affinity are listed apart.

Chain of Protein translocase subunit SecA (Escherichia coli (strain K12)) (P10408 whole entry): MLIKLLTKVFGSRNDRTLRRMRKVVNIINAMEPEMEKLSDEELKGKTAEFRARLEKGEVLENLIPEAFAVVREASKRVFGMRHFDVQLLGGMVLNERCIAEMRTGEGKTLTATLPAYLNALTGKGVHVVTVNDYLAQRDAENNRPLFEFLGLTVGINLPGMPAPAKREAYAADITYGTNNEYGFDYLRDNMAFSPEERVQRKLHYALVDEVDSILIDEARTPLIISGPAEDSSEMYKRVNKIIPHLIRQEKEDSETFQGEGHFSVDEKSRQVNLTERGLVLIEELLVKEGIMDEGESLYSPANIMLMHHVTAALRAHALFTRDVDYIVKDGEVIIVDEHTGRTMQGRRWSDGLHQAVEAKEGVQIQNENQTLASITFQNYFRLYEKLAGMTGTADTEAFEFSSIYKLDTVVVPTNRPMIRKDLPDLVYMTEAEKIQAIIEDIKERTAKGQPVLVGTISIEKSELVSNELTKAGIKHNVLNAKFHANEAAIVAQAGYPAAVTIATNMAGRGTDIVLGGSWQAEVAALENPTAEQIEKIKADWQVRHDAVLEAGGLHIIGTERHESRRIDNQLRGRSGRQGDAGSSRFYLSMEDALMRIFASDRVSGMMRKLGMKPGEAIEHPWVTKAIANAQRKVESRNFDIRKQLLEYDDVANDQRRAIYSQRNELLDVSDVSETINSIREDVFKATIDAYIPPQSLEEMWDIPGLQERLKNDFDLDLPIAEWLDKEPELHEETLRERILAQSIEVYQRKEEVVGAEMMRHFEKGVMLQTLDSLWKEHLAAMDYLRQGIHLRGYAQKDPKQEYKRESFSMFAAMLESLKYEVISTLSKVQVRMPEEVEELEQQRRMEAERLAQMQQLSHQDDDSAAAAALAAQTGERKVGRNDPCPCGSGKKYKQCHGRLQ

For the compound `Cc1cc(O)nc(C2CCCN(Cc3ccncc3)C2)n1` (stereo unspecified), the Percent Effect in assay [1] was -0.276%; in assay [2], 14.9%; in [3], 4.7%; in assay [4], -7.91%; with Trypanosoma cruzi it was 3.75%; in [5], -0.696%. In addition, the Percent Effect in assay [6] was 10.4%; in the assay filed under Homo sapiens, -0.951%; in assay [7] it was 1.07%; in assay [8], 11.7%; in assay [9], -12.3%.

With `Cc1cc(C)c(CNC(=O)NCCOc2ccc3c(c2)CCC3)c(=O)[nH]1`, the Percent Effect was -3.48% in assay [1]; -5.26% in assay [2]; 0.256% in assay [3]; 7.3% in assay [4]; 9.96% in the assay with Trypanosoma cruzi; 0.383% in [5]. Further, the Percent Effect in assay [6] stood at 0%; in the assay listed under Homo sapiens, 3.96%; in assay [7], 1.47%; in [8], 0%; in assay [9], 3.04%.

For `CCn1cc(NC(=O)NCC(O)COc2cccc(F)c2)cn1` (stereo unspecified), the Percent Effect is 2.07% in assay [1]; 13.2% in assay [2]; -3.12% in assay [3]; 0.363% in assay [4]; -7.14% in the assay on Trypanosoma cruzi; 1.92% in assay [5]. The Percent Effect in [6] is 6.68%; in the assay filed under Homo sapiens it was 13.5%; in assay [7], 2.45%; in assay [8] it was 17.1%; in assay [9], -8.89%.

As for `O=C(NCCN1CCNCC1)c1c(O)c2ccccc2[nH]c1=O`, the Percent Effect is 1.56% in assay [1]; 12% in assay [2]; 11% in assay [3]; -7.32% in assay [4]; -9.23% with Trypanosoma cruzi; -14.3% in assay [5]. Further, the Percent Effect is 20.1% in assay [6]; 26.5% in the assay filed under Homo sapiens; 0% in assay [7]; 5.13% in assay [8]; -9.61% in [9].

With `CNC(=O)[C@H]1CO[C@H]2CCN(Cc3ccc4ccccc4n3)C[C@H]2C1`, the Percent Effect in assay [1] is -4.79%; in [2], 8.11%; in assay [3], 7.95%; in [4] it was -3.25%; with Trypanosoma cruzi, -3.62%; in [5] it was 9.87%. The Percent Effect in assay [6] is 18.8%; in the assay filed under Homo sapiens it was -14.1%; in assay [7], 2.16%; in [8], 15.4%; in assay [9], 1.01%.

In the case of `O=C(N1CCCC1)N1Cc2nccn2CC(CN2CCCC2)C1` (stereo unspecified), the Percent Effect in assay [1] is 0.719%; in [2], 5.41%; in assay [3], 7.93%; in [4], -1.18%; in the assay with Trypanosoma cruzi it was -5.77%; in assay [5] it was -0.955%. The Percent Effect in assay [6] is 25.8%; in the assay listed under Homo sapiens, -2.41%; in assay [7], -1.08%; in assay [8] it was 10.3%; in assay [9], -2.63%.

As to `COc1cccc(Cc2nnc(SC3CCOC3=O)o2)c1` (stereo unspecified), the Percent Effect in [1] was -4.53%; in [2] it was -2.67%; in [3], -9.71%; in [4], 15.1%; in the assay with Trypanosoma cruzi, 2.04%; in assay [5], 0.521%. Moreover, the Percent Effect in [6] is 5.41%; in the assay listed under Homo sapiens it was 5.46%; in assay [7], -4.92%; in assay [8], 8.64%; in assay [9], -2.72%.

As to `CCN(CC)Cc1ccc(C(=O)N2CCN(CC(C)O)CC2)cc1` (stereo unspecified), the Percent Effect in assay [1] was -4.12%; in assay [2], 0%; in [3], -3.46%; in assay [4] it was 8.13%; with Trypanosoma cruzi, -0.472%; in assay [5], -2.81%. For the same compound, the Percent Effect in assay [6] is -4.5%; in the assay listed under Homo sapiens it was -2.61%; in [7], 4.43%; in assay [8] it was 1.24%; in [9], 0.847%.

In the case of `COCC(c1cccc(C(F)(F)F)c1)N(C)C(=O)c1cc(C)n[nH]1` (stereo unspecified), the Percent Effect was 0.248% in [1]; 18.4% in assay [2]; -1.4% in assay [3]; -4.5% in assay [4]; -3.01% in the assay on Trypanosoma cruzi; 2.68% in assay [5]. The Percent Effect is 9.02% in [6]; 0.723% in the assay listed under Homo sapiens; 1.47% in [7]; 12.2% in assay [8]; -13% in assay [9].

Take `CCn1cc(NC(=O)C2CCN(CC(=O)N3CCOCC3)CC2)cn1`: the Percent Effect was -3.94% in assay [1]; 10.5% in assay [2]; -3.09% in [3]; 3.27% in assay [4]; -4.01% with Trypanosoma cruzi; 1.8% in [5]. Further, the Percent Effect stood at 3.98% in assay [6]; 3.5% in the assay filed under Homo sapiens; 2.46% in assay [7]; 11.1% in [8]; 4.1% in assay [9].

Take `O=C(NC1(c2cccc(F)c2)CCOCC1)c1ccccn1`: the Percent Effect was -5.05% in [1]; 2.6% in assay [2]; -0.416% in assay [3]; 0.357% in [4]; -4.03% in the assay on Trypanosoma cruzi; 2.76% in assay [5]. For the same compound, the Percent Effect in assay [6] is 0.499%; in the assay filed under Homo sapiens, 14.4%; in assay [7] it was -6.45%; in [8], -6.17%; in [9] it was 2.74%.
